The values below come from PubChem BioAssay (NCI).

Several values for one entry are separate records, joined by “and”; a condition that tells them apart may be missing. Identical values can stand only once. The panel holds about 83,000 compounds, 20% with a hit somewhere; the sample as a whole holds those more often.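 96-well plates, one dose, 48 hours. Percent growth reported; active if below 10.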 Activity calls are given as the source filed them. Where a SMILES comes first, the peptide text is derived from it. The star is where a group is joined. Trt = c1ccc(C(c2ccccc2)(c2ccccc2)*)cc1; Cbz = O=C(OCc1ccccc1)*

For this assay, the system named is U251 CNS. The experiment in a line: NCI-60 one-dose screen, 48 h (100 = growth as untreated, 0 = no growth, -100 = all killed). The settings on record: 10 µM unless noted. The method, then:
Growth inhibition of the U251 human tumor cell line is measured as a screen for anti-cancer activity. Cells are grown in 96 well plates and exposed to the test compound for 48 hours. Compounds are tested at a single concentration, which is 10^-5 M for most compounds. The reported endpoint is percent growth (GI% or GIPRCNT), where numbers from 0 - 100% represent growth inhibition, and numbers from -100% - 0 represent cell death. For example, a value of 40 represents 60% growth inhibition. A value of 0 means no net growth occurred over the course of the experiment. A value of -40 indicates 40% of cells at the beginning of the experiment died by the end of the experiment. A value of -100 means all cells are dead at the end of the experiment.
NCI-60 Human Tumor Cell Lines Screen was performed using the standard one-dose NCI protocol, which is described in more detail at https://dtp.cancer.gov/discovery_development/nci-60/default.htm.
Compounds with GIPRCNT values below 10 were considered active. Activity score was based on GIPRCNT using the following formula: […]
Score is 0 for GIPRCNT values of 100 or above, 50 for GIPRCNT values of 0, and 100 for GIPRCNT values of -100.
For `Cc1ccc2c(ccc3c[n+]4c5ccccc5ccc4n32)c1`, the growth was -12.4% (active).

Turning to `CCC(CCCN(CC)CCc1ccccc1)OC(=O)c1cc(OC)c(OC)c(OC)c1` (stereo not given), the growth was 90.8% (inactive).

For the compound `CC(=Nc1ccc(N(C)C)cc1)c1ccccc1`, the growth was 27.2% (inactive).

Take `COC(=O)C(CSC(c1ccccc1)(c1ccccc1)c1ccccc1)NC(=O)C(CC(N)=O)NC(=O)OCc1ccccc1` (stereo not drawn) (Cbz-Asn-Cys(Trt)-OMe; configuration not given here): the growth is 50.2% (inactive).

As for `Cc1ccc(NS(=O)(=O)c2ccc(C)cc2)cc1`, the growth was 96.9% (inactive) and 86.6% (inactive).

On to `O=C(Nc1cccc(Br)c1)Oc1ccc(Cl)c2cccnc12`, for which the growth is 20.2% [100 µM] (inactive).

With `Cc1cc2nc(CS)[nH]c2cc1C`, the growth was 85.1% (inactive).

On to `O=C(O)c1ccc2c3c(ncnc13)-c1ccccc1C2=O`, for which the growth is 60.6% (inactive).

`O=C(O)c1c(Cl)c(Cl)c(Cl)c(Cl)c1-c1c2cc(I)c(=O)c(I)c-2oc2c(I)c(O)c(I)cc12`: the growth is 98.5% (inactive) and 95.3% (inactive) and 97.7% (inactive).

For the compound `COC(=O)[C@@]12OC[C@]34[C@H]([C@@H](O)[C@@H]1O)[C@@]1(C)[C@H](O)C(=O)C=C(C)[C@@H]1C[C@H]3OC(=O)C(OC(C)=O)[C@@H]24` (stereo not given in full), the growth is -31.4% (active).

Regarding `CCCCCCC(C)c1ccccc1O` (stereo not given) (tested in a mixture with another compound), the growth was 104% (inactive).

Take `CCC(c1cccc(O)c1)C(CC)c1cccc(O)c1` (stereo not given): the growth is 45.5% (inactive).

Regarding `C/C=C1\SC(=S)NC1=O`, the growth is 96.2% (inactive).

For `Oc1c(Br)cc(Cl)cc1C(c1cc(Cl)cc(Br)c1O)C(Cl)(Cl)Cl`, the growth is 15.2% (inactive).

For the compound `O=C1c2ccccc2C(=O)c2sc(Nc3cccc(Cl)c3)nc21`, the growth is -47.3% (active).

Regarding `Oc1c(Cl)cc(Cl)c2cccnc12`, the growth is 35.5% (inactive).

For the compound `S=C(N/N=C/c1ccccn1)Nc1ccccn1`, the growth is 10.1% (inactive).

For the compound `COc1ccccc1/C=C\C(=O)c1ccccc1`, the growth was 45.6% (inactive).

`COC(=O)c1nc(=S)[nH]c(C(=O)OC)c1C(=O)c1ccc2ccccc2c1`: the growth was 97.6% (inactive).

Consider `CN=C(N)N/N=C(\C)c1ccc2c(c1)Cc1cc(/C(C)=N/NC(N)=NC)ccc1-2`, for which the growth was -78.9% (active).

Take `Oc1c(Cl)c2ccccc2c2ccccc12`: the growth was 113% (inactive).

As for `CCOC(=O)/C=C/c1ccc([N+](=O)[O-])o1`, the growth was 82.6% (inactive).

Consider `N[C@H](C(=O)O)[C@@H]1CC(Cl)=NO1`, for which the growth is 26.8% [20 µM] (inactive).

As to `CNC(=O)N/N=C/c1ccc([N+](=O)[O-])o1`, the growth is 96.9% (inactive).

Consider `CCCCCCCCCCCCCCNCc1ccccc1`, for which the growth is 57.6% (inactive).

For the compound `Cn1c2c(c3ccccc31)CCN1C[C@@H]3CCCC[C@H]3C[C@@H]21`, the growth was 19.8% (inactive).

On to `Cc1cc(C(C)(CC(C)C)c2ccc(O)c(C)c2)ccc1O`, for which the growth was 94.3% (inactive).

In the case of `Cc1ccnc(NC(c2ccccc2)c2ccc3cccnc3c2O)c1` (stereo not given), the growth is 20.4% (inactive).

On to `COC(=O)c1nc(=S)[nH]c(C(=O)OC)c1C(=O)c1ccccn1`, for which the growth is 31% (inactive).

As for `N#CSCc1c(Cl)cccc1Cl`, the growth was 91.8% (inactive).

`O=Nc1ccccc1N=O`: the growth was 78.3% (inactive).

On to `N#CSCc1ccc(Cl)c(CSC#N)c1`, for which the growth is 61% (inactive).

Regarding `NC(=O)/C=C/C(=O)c1c(Cl)cccc1Cl`, the growth was -59.1% (active).

Regarding `Cc1ccc2nc(-[n+]3cc4ccccc4cc3C)ccc2c1`, the growth was 22.6% (inactive).

As for `COC(=O)Nc1nc2ccc(C(=O)c3ccccc3)cc2[nH]1`, the growth was 23.7% (inactive) and 19.9% (inactive) and 16.9% (inactive).

For the compound `Nc1nc(N)c2nc(CNc3ccc(C(=O)NC(CCC(=O)O)C(=O)O)cc3)cnc2n1` (stereo not given), the growth is 37.9% (inactive) and 26.9% (inactive).

Regarding `O=C(Nc1cccc(Br)c1)Oc1cccc2cccnc12`, the growth was 21.1% [100 µM] (inactive).

`O=C1C=CC(=O)N1C1c2ccccc2-c2ccccc21`: the growth is 92.8% (inactive).

With `CC(C)c1ccc2nc3ccc(C(=O)NCCN4CCN(c5ccccc5)CC4)cn3c(=O)c2c1`, the growth is 38.2% (inactive).

Regarding `CC1OC2CC(=O)OC2C2=C1C(=O)c1c(O)cccc1C2=O` (stereo not given), the growth is -44.8% (active).
